Test results published in PubChem BioAssay (Tox21).
Records with an inconclusive call do not appear. Active and inactive are the calls of the source. Unless noted, the call rests on the fitted dose curve; in most records, active means well fitted curve in the direction sought with a large enough effect in the repeat runs; inconclusive means weak or mixed curves; inactive means no such curve, though single readings can be large; an effect the other way counts as inactive or inconclusive.

Assays:
[1] = qHTS assay for small molecule agonists of the p53 signaling pathway (AID 651631; calls by dose curve; further: nearly all actives have a fitted effect of over 15% in size)
How it was run: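 Beta-lactamase reporter activity under p53 response elements was quantified in HCT-116 cells by FRET fluorescence, following 16 h incubation with test compounds at 37 °C and 2 h substrate development at room temperature.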

[2] = qHTS assay for small molecules that induce genotoxicity in human embryonic kidney cells expressing luciferase-tagged ATAD5 (AID 651632); further: nearly all actives have a fitted effect of over 15% in size
How it was run: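 Luminescent reporter readout, HEK293T ATAD5-luc line: 16 hr drug exposure (37C, 5% CO2) followed by Amplite, 30 min RT.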

[3] = qHTS assay for small molecule agonists of the p53 signaling pathway - cell viability (AID 651633; calls by dose curve;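 further: p53RE-bla HCT reporter cells with a stable beta-lactamase p53 reporter; series mostly up to about 83 µM; nearly all actives have a fitted effect of over 30% in size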)
How it was run: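 p53RE-bla cells, seeded at 4,000 per well and rested 5 h at 37 C/5% CO2, received compounds in DMSO for 16 h at 37 C. CellTiter-Glo was then added, and luminescence was read after 30 min at room temperature to gauge cytotoxicity.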

[4] = qHTS assay for small molecules that induce genotoxicity in human embryonic kidney cells expressing luciferase-tagged ATAD5 - cell viability (AID 651634; calls by dose curve; further: nearly all actives have a fitted effect of over 25% in size)
How it was run: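 Viability read: CellTiter-Fluor fluorescence, 30 min at 37C. Cells: HEK293T, luciferase-tagged ATAD5. Exposure: 15.5 hr, 37C, 5% CO2, compound or DMSO vehicle.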

[5] = qHTS assay to test for compound auto fluorescence at 590 nm (red) in HepG2 cells (AID 720674)
How it was run: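 Rose Bengal sodium served as the red fluorophore standard. HepG2 monolayers (overnight attachment, MEM with 10% FBS) were exposed to test compounds for 1 hr at 37 C and read at Ex 540/Em 590 nm.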

[6] = qHTS assay to test for compound auto fluorescence at 535 nm (green) in HepG2 cells (AID 720675)
[7] = qHTS assay to test for compound auto fluorescence at 460 nm (blue) in HEK293 cells (AID 720678)
How it was run: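 HEK293, 2,000 cells/well, 10% dialyzed FBS; attach 4-5 hr 37C; pin compound or DMSO; o/n 37C/5% CO2; fluorescence 405/460 nm; triamterene-equivalent units.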

[8] = qHTS assay to test for compound auto fluorescence at 590 nm (red) in HEK293 cells (AID 720679)
How it was run: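 Intensity at 540nm excitation and 590nm emission is reported as Rose Bengal sodium-equivalent autofluorescence. Measurements followed overnight exposure (37C, 5% CO2) of HEK293 cells, 2,000 per well, to 23 nL compound.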

[9] = qHTS assay to test for compound auto fluorescence at 535 nm (green) in HEK293 cells (AID 720680)
[10] = qHTS assay to test for compound auto fluorescence at 460 nm (blue) in HEK293 cell free culture (AID 720681)
How it was run: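 Test compounds were pinned into cell-free culture medium (DMEM with 10% FBS) and fluorescence was read directly at Ex/Em 405/460 nm. Signals were expressed as fluorescence equivalents of triamterene, with DMSO vehicle as control.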

[11] = qHTS assay to test for compound auto fluorescence at 535 nm (green) in HEK293 cell free culture (AID 720682)
How it was run: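 Each library compound, or DMSO control, is added by pintool to medium alone, comprising DMEM and 10% FBS. Emission at 535 nm following 485 nm excitation is quantified against fluorescein.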

[12] = qHTS assay to test for compound auto fluorescence at 590 nm (red) in HepG2 cell free culture (AID 720684)
How it was run: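 Red fluorescence (540 nm excitation, 590 nm emission) was measured after compound transfer into cell-free MEM supplemented with 10% FBS. Values are equivalencies against Rose Bengal sodium.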

[13] = qHTS assay to test for compound auto fluorescence at 460 nm (blue) in HepG2 cell free culture (AID 720685)
How it was run: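 Compound (23 nL) or DMSO pinned into cell-free MEM with 10% FBS; blue fluorescence read at 405/460 nm excitation/emission, expressed as auto-fluorescence equivalency to triamterene.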

[14] = qHTS assay to test for compound auto fluorescence at 535 nm (green) in HepG2 cell free culture (AID 720686)
[15] = qHTS assay to test for compound auto fluorescence at 460 nm (blue) in HepG2 cells (AID 720687)
How it was run: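 Cells (2,000/well in MEM with 10% FBS) attached overnight at 37 C, then were exposed to compound or DMSO for 1 hr at 37 C, 5% CO2. Fluorescence read at Ex/Em 405/460 nm, expressed as triamterene-equivalent signal.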

[16] = molecular target: Glucocorticoid receptor (Homo sapiens) (UniProt P04150); experiment: qHTS assay to identify small molecule agonists of the glucocorticoid receptor (GR) signaling pathway (AID 720691; active means well fitted activation curve with a large enough effect in the signal ratio in the repeat runs, not every such curve was filed as active; the % refers to the signal ratio)
How it was run: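 qHTS in GR-bla HeLa cells: 4 h settling at 37 C/5% CO2, 18 h compound incubation at 37 C, 2 h LiveBLAzer B/G FRET substrate at room temperature, fluorescence intensity measured.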

[17] = molecular target: Glucocorticoid receptor (Homo sapiens) (UniProt P04150); experiment: qHTS assay to identify small molecule antagonists of the glucocorticoid receptor (GR) signaling pathway (AID 720692; active means well fitted inhibition curve with a large enough effect in the signal ratio in the repeat runs, not every such curve was filed as active; the % refers to the signal ratio)
How it was run: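 Inhibition of glucocorticoid signalling is measured in HeLa cells with a GRE-controlled beta-lactamase reporter; cells are co-treated with compound and 5 nM dexamethasone (final) for 18 h before FRET substrate readout.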

[18] = qHTS assay to test for compound auto fluorescence at 590 nm (red) in HEK293 cell free culture (AID 720683)
How it was run: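 Tox21 10K library compounds were pinned into cell-free DMEM with 10% FBS and fluorescence was read at excitation 540 nm. Activity is expressed as Rose Bengal sodium equivalency.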

[19] = qHTS assay for small molecule disruptors of the mitochondrial membrane potential - cell viability (AID 720634; calls by dose curve;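 further: human HepG2 liver cancer cells; series mostly up to about 83 µM; nearly all actives have a fitted effect of over 20% in size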)
How it was run: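 HepG2, 1 hr compound, 37 C. ATP luminescence via CellTiter-Glo, 30 min RT, same well as m-MPI.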

[20] = qHTS assay for small molecule disruptors of the mitochondrial membrane potential (AID 720635)
How it was run: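 HepG2 cells (2,000/well) attached overnight at 37C, then took compound for 1 hr at 37C, 5% CO2. Mito-MPS dye was added for 30 min; fluorescence was read at 490/535 nm (monomers) and 540/590 nm (aggregates).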

Measured: Potency

Chain of Glucocorticoid receptor (Homo sapiens) (P04150 whole entry, looked up): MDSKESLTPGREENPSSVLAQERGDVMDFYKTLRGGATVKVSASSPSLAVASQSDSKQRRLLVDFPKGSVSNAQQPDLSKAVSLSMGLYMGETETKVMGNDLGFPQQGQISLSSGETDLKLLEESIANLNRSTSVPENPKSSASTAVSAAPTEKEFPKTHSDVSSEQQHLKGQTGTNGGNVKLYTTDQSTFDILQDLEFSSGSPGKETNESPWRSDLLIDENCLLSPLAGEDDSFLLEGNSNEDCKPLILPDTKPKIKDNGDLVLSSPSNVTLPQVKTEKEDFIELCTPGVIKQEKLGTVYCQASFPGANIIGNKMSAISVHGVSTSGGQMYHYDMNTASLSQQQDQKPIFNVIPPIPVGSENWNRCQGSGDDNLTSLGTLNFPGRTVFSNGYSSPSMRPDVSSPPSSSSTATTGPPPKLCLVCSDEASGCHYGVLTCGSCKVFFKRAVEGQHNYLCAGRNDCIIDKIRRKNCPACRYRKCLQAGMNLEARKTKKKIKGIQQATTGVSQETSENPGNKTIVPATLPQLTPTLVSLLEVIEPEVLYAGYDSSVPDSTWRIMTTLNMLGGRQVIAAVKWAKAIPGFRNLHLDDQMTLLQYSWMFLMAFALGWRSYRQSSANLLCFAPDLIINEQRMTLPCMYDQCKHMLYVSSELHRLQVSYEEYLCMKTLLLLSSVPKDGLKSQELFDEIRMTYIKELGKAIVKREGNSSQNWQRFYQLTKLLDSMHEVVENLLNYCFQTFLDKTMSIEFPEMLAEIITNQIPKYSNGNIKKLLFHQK

CCCCCCCCCCCCCCC1CO1 (stereo not given)
inactive: [1] | [2] | [3] | [4] | [5] | [6] | [7] | [8] | [9] | [10] | [11] | [12] | [13] | [14] | [15] | [16] | [17]

C[C@H](CCC(=O)O)[C@H]1CC[C@H]2[C@@H]3[C@H](O)C[C@@H]4C[C@H](O)CC[C@]4(C)[C@H]3CC[C@]12C
inactive: [1] | [2] | [3] | [4] | [5] | [6] | [7] | [8] | [9] | [10] | [11] | [18] | [12] | [13] | [14] | [15]

NCCCOCCOCCOCCCN
inactive: [1] | [2] | [3] | [19] | [20] | [5] | [6] | [7] | [8] | [9] | [10] | [11] | [18] | [12] | [13] | [16] | [17]

CC(C)c1cccc(C(C)C)c1NC(=O)NS(=O)(=O)c1cc(C(C)(C)O)co1
inactive: [1] | [2] | [3] | [19] | [5] | [6] | [7] | [8] | [10] | [18] | [12] | [13] | [14] | [15] | [16] | [17]

CC1(C)[C@H]2CC[C@]1(C)[C@H](O)C2
inactive: [1] | [2] | [3] | [19] | [20] | [5] | [7] | [8] | [9] | [10] | [11] | [18] | [12] | [13] | [14] | [15] | [16] | [17]

COc1ccc2[nH]c(S(=O)Cc3ncc(C)c(OC)c3C)nc2n1 (stereo not given)
inactive: [1] | [2] | [3] | [4] | [20] | [5] | [6] | [7] | [9] | [10] | [11] | [18] | [12] | [13] | [14] | [15] | [16] | [17]

CC(=O)OC/C=C/c1ccccc1
inactive: [1] | [2] | [3] | [4] | [20] | [5] | [6] | [8] | [9] | [10] | [11] | [18] | [12] | [13] | [14] | [15] | [16] | [17]
